# Mtb FBA inh: Mtb fructose-bisphosphate aldolase inhibition; P9WQA3; purified M. tuberculosis FBA, fluorescence read-out; inhibition, % at 1 µM; 2.3% of 360,000 active; AID 588726; in the data active = inhibition above about 27%
# GDH-TPI counter: counter-screen for M. tuberculosis FBA inhibitors: GDH-TPI coupled enzymes; GDH-TPI coupled enzyme counterscreen, NADH absorbance; inhibition, % at 4.8 µM; 1.2% of 360,000 active; in the data active = inhibition above about 30%
# BioA inh: BioA (M. tuberculosis) enzyme inhibition; purified M. tuberculosis BioA enzyme, plate reader; inhibition, % at 9.99 µM; 0.096% of 360,000 active; in the data active = inhibition above about 40%
# Rv3671c protease: inhibitors of M. tuberculosis serine protease Rv3671c | inhibition, % at 5.96 µM | 0.048% of 320,000 active; in the data active = inhibition above about 38%;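 also: extracellular domain of Rv3671c used as enzyme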
# Target sequence (P9WHR9 whole entry, looked up, the tested form may be a part): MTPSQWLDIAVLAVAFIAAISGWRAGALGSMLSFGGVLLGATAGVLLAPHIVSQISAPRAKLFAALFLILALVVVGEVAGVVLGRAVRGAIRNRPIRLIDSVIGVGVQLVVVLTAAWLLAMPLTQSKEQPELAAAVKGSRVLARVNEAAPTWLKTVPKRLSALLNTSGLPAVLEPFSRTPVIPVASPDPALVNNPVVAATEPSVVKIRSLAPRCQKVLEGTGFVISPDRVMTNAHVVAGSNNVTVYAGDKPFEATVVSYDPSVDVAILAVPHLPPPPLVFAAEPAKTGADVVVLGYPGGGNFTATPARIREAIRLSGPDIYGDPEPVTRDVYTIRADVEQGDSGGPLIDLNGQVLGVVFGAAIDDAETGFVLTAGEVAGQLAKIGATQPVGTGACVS
# FadD28 FP inh: M. tuberculosis FadD28 bisubstrate binding inhibition | 0.22% of 360,000 active | FadD28 bisubstrate probe binding, fluorescence polarization | AID 588549 | inhibition, % at 12.5 µM; in the data active = inhibition above about 8.5%, passing the limit was not always enough
# Numbers stand for hits; n = inactive; x = not tested or not shown; + = active, no number. In the library only some 3% were active in any assay of this set; here they are far more common.
SMILES,Mtb FBA inh,GDH-TPI counter,BioA inh,Rv3671c protease,FadD28 FP inh
COc1ccc2cc3c(N)nn(C(=O)c4ccccc4Cl)c3nc2c1,n,36,x,n,n
Cc1cc(=O)oc2c3c(cc(OCC(=O)N[C@@H](C)C(=O)O)c12)OC(C)(C)CC3,+,n,n,x,n
C[C@H](CO)N1C[C@H](C)[C@H](CN(C)C(=O)Nc2ccc(F)cc2)Oc2ccc(NC(=O)CCC(F)(F)F)cc2C1=O,x,x,n,x,x
COc1ccc(/C=N\n2nnc3ccccc32)cc1,n,51,n,n,n
CN(C)C(=O)[C@H]1[C@H](CO)[C@H]2Cn3c(ccc(C4=CCCC4)c3=O)[C@@H]1N2C,x,x,n,x,x
Cc1ccc(C(=O)Nc2ccc([N+](=O)[O-])cn2)o1,n,40,n,n,n
O=C(/C=C/c1ccco1)Nc1nc(-c2ccccn2)cs1,n,n,x,n,n
CN(C)c1ccc(P(=O)(OC2CCCCC2)C(O)c2cccnc2)cc1 (stereo unspecified),n,n,n,n,n
O=C1NC(=O)C(=Cc2ccccc2[N+](=O)[O-])S1,n,n,n,x,n
CCOC(=O)c1ccc2nc(C(F)(F)F)[nH]c(=O)c2c1,42,n,n,n,n
COc1ccc(-c2ccc3c(c2)CN(C(=O)C(C)(C)C)Cc2cnnn2-3)cc1,140,x,n,x,n
O=C(NC1CCCC1)[C@H]1[C@H](CO)[C@H]2Cn3c(ccc(-c4ccncc4)c3=O)[C@H]2N1CCc1ccccc1,x,x,n,x,x
N#C/C(=N\Nc1c(Cl)cccc1Cl)C(=O)NN,n,32.3,n,n,n
N#CC1=C(N)OC2=C(CN(Cc3ccccc3)C/C2=C\c2cccnc2)C1c1cccnc1 (stereo unspecified),n,n,n,n,n
O=C(c1cccnc1)N1CCCCN2[C@@H](CO)[C@@H](c3ccc(C#Cc4ccccc4)cc3)[C@@H]2C1,x,x,n,x,x
CC(C)NC(=O)Nc1cccc2c1O[C@@H](CN(C)C(=O)Nc1ccc3c(c1)OCO3)[C@@H](C)CN([C@@H](C)CO)C2=O,x,x,n,x,x
CC(/C=N/NC(=O)Cc1cccs1)=C\c1ccco1,n,34,n,n,n
O=C(c1cccnc1)c1cc2ccccc2[nH]1,n,34.6,n,n,n
Cn1c(=O)c2[nH]c(C3CCCC3)nc2n(C)c1=O,n,n,n,n,n
CC(=O)c1ccc(NC(=O)C2=CC(c3ccco3)=NS(=O)(=O)N2C)cc1,n,31,n,n,n
Cn1c(=O)c2nncnc2n(C)c1=O,n,n,n,n,n
O=C(N[C@H]1CC[C@H](CCNS(=O)(=O)c2ccc(Cl)cc2)O[C@H]1CO)c1cnccn1,x,x,n,x,x
COc1cc2c(cc1OC)-c1cc(OCCN3CCOCC3)nc(=O)n1CC2,+,32,n,n,n
N#C/C(=C\c1ccc[nH]1)C(=O)N1CCCCC1,n,31,n,n,n
CCN(CC(=O)NCc1ccccc1Cl)CC(=O)Nc1c(F)cccc1F,n,44,n,n,n
SMILES,Mtb FBA inh,GDH-TPI counter,BioA inh,Rv3671c protease,FadD28 FP inh
Cc1ccc(Cc2c(C)nc3nc(SCC(=O)N4CCC5(CC4)OCCO5)nn3c2C)cc1,n,n,x,n,n
N=C1/C(=C\c2coc3ccccc3c2=O)C(=O)N=C2SC(c3ccncc3)=NN12,n,32,n,n,n
Nc1nc(Nc2cccc(F)c2)nc(N2CCOCC2)c1[N+](=O)[O-],n,37,n,n,n
COc1cc(/C=N/n2cnnc2-n2nc(C)cc2C)cc([N+](=O)[O-])c1O,n,38,n,n,n
CCn1c(=O)c(=O)[nH]c2cc(C(=O)NC3CC3)ccc21,n,n,n,n,n
N=c1c(C(=O)NCc2ccc(F)cc2)cc2c(=O)n3ccccc3nc2n1CC1CCCO1 (stereo unspecified),+,n,n,n,n
CN(C)C(=O)c1cccc(-c2ccc([C@H]3[C@H]4CN(CC5CCOCC5)CCCCN4[C@H]3CO)cc2)c1,x,x,n,x,x
CC(C)NC(=O)Nc1ccc2c(c1)C(=O)N([C@H](C)CO)C[C@H](C)[C@H](CN(C)Cc1ccc3c(c1)OCO3)OCCCC[C@@H](C)O2,x,x,n,x,x
O=C(c1ccc(N2CCN(C(=O)c3cccc(F)c3)CC2)cc1)c1cccc(F)c1,n,31,n,n,n
NC(=O)c1ccc(N=Cc2c(O)n(Cc3ccco3)c(=O)[nH]c2=O)cc1,n,36,x,n,n
COc1ccc2cc3cc(C(=O)N4CCCCC4C)oc3nc2c1 (stereo unspecified),40,49,n,n,n
O=C(N=Nc1c(O)[nH]c2ccccc12)c1cc(-c2cccs2)[nH]n1,n,35,n,n,n
O=C(CN1C(=O)c2ccccc2C1=O)N(CCO)Cc1ccccc1,n,n,n,x,22
C[C@H](CO)N1C[C@H](C)[C@H](CN(C)C(=O)Cc2ccccc2)Oc2ncc(-c3ccccc3)cc2C1=O,x,x,n,x,x
CCCCCCCC(=O)OCC(O)CO (stereo unspecified),n,n,n,n,n
CCCC(C)Sc1nc2c([nH]1)c(=S)n(C)c(=O)n2C (stereo unspecified),n,35,n,x,n
CCc1nc2ccc(C(=O)NCCCn3ccnc3)cn2c1N(C)Cc1ccc(OC)cc1,n,n,n,x,n
O=C(Nc1ccccc1)Nc1cccc2ccccc12,n,n,n,n,n
COCC(=O)Nc1ccc2c(c1)[C@H]1C[C@H](CC(=O)NCCN3CCCCC3)O[C@H](CO)[C@H]1O2,x,x,n,x,x
COC(=O)[C@]1(CO)N=C(c2ccc(OCCCO)cc2)O[C@@H]1c1ccccc1CN=[N+]=[N-],x,x,n,x,x
Cc1noc(C)c1NC(=O)N1C[C@@H](O)COC[C@@H]2O[C@H](CC(=O)NCC3CCCCC3)CC[C@H]21,x,x,n,x,x
C[C@@H]1CN([C@@H](C)CO)C(=O)c2cc(Br)cnc2O[C@@H]1CN(C)C(=O)C1CCOCC1,x,x,n,x,x
CCC(=O)/C=C1/Sc2ccc(OC)cc2N1CC,n,35,n,n,n
O=c1nc2ccc(Cl)cn2c2ccc(S(=O)(=O)N3CCOCC3)cc12,176.3,n,n,n,n
CC(C)C#Cc1cnc2c(c1)C(=O)N([C@@H](C)CO)C[C@H](C)[C@H](CN(C)C(=O)Nc1ccccc1)O2,x,x,n,x,x
SMILES,Mtb FBA inh,GDH-TPI counter,BioA inh,Rv3671c protease,FadD28 FP inh
Cc1ccc(C(=O)Nc2ccc(O)c(C(=O)O)c2)o1,n,n,n,n,n
O=C(C[C@H]1C=C[C@H](NS(=O)(=O)c2ccccc2)[C@H](CO)O1)NCc1ccc(Cl)c(Cl)c1,x,x,n,x,x
CCC(=O)/C=C1/Sc2ccccc2N1CC,n,39,n,n,n
COc1cccc(-c2cc(C(=O)N3CCCCC3C)no2)c1 (stereo unspecified),n,n,n,n,n
CC1CCCCN1N=Nc1nc2c([nH]1)c(=O)n(C)c(=O)n2C (stereo unspecified),n,39.5,n,x,n
COC(=O)/C(=C\c1c[nH]c2ccccc12)NC(C)=O,n,39.2,n,n,n
COc1ccc(/C(C)=N/N=C2/NC(=O)CC(C(=O)O)S2)cc1F (stereo unspecified),n,52,x,n,n
N#C[C@@H]1N[C@@H](CO)[C@@H]1c1ccc(C2=CCCCC2)cc1,x,x,n,x,x
COc1cc(C(=O)NCC(=O)N/N=C/c2ccc(-c3cccc([N+](=O)[O-])c3)o2)cc(OC)c1OC,n,38,n,n,n
COc1ccc2oc(=O)c(C(=O)N3CCN(c4ccccc4)CC3)cc2c1,n,n,n,n,n

# High-throughput results (PubChem BioAssay)
